# Measurements as given in paper PMC4336329 (PLoS ONE, 2015).
# The whole screen tested about 310,000 compounds, of which about 14,000 (4.5%) showed an effect of 50% or more. The effect is printed as a negative number. The sample as a whole holds a higher share of strong results than the screen did.
# Target: human ether-à-go-go-related gene (hERG) potassium channel (human, UniProt Q12809)
# Test: primary screen, population patch clamp on CHO cells stably expressing hERG; higher = less effect of the substance
# 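Further: peak tail current of the secondary pulse compared with the same well before compound.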
# human ether-à-go-go-related gene (hERG) potassium channel, sequence (Q12809 whole entry, looked up): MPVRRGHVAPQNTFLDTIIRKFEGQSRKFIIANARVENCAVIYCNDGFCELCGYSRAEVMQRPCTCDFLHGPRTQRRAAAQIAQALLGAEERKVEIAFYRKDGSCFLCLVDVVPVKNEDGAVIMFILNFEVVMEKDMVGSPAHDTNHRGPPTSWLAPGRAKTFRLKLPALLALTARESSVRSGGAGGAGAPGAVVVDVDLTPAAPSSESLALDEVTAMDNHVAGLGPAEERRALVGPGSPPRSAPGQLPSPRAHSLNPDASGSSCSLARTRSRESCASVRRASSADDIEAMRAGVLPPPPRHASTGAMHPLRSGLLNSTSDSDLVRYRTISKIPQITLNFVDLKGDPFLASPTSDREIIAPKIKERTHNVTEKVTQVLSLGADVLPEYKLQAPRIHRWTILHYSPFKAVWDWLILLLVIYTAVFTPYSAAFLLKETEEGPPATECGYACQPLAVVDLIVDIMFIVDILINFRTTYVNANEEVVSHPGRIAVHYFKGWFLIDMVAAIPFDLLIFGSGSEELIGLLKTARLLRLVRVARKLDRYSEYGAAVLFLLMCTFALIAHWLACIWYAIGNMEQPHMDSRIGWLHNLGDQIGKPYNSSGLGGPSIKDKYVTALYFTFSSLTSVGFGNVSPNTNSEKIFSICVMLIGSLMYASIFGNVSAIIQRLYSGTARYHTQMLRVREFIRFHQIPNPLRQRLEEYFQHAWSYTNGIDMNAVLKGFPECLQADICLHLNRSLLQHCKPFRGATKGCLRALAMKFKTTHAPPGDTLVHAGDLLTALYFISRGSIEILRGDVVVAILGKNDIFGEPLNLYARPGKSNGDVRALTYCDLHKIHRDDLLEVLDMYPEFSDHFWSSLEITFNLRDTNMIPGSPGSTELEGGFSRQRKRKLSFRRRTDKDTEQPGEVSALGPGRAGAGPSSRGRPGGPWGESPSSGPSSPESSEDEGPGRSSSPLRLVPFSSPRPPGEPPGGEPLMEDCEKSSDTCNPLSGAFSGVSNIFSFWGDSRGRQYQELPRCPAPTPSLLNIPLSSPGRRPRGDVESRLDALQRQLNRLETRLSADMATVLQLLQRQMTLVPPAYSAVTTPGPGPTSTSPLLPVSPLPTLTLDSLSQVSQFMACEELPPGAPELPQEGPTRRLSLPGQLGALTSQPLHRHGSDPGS
row,SMILES,"hERG current change (%, negative = inhibition) at 10uM [%]"
1,CCN(CC)S(=O)(=O)c1ccc(-c2nnc(SCC(N)=O)n2CC)cc1,35.8
2,COc1ccc(CN2CCN(C(=O)c3ccc(F)cc3)CC2)c(OC)c1.O=C(O)C(=O)O,-44.3
3,CN1C(=O)/C(=C\c2ccncc2)SC1=Nc1ccccc1,-11.2
4,O=C(c1cccc(COc2cccc3ccccc23)c1)N1CCCC1,-4.59
5,CCOC(=O)c1c(NC(C)=O)sc2c(OC(C)=O)cccc12,8.8
6,Cn1ccnc1C1CCCCN1Cc1nc(-c2ccc(Cl)cc2)no1 (centres unmarked),-23.1
7,O=C(NCc1ccccc1Cl)C(=O)NCC1OCCN1S(=O)(=O)c1cccs1 (centres unmarked),-15
8,OCCC1CN(Cc2cccn2-c2nccs2)CCN1C1CCCCC1 (centres unmarked),-37.8
9,O=C(Nc1ccc(C(F)(F)F)cc1)C1(c2ccccc2)CC1,-15.2
10,COc1cccc(O)c1CN1CCC(n2nccc2NC(=O)c2ccc3c(c2)OCO3)CC1,-24
11,COC(=O)c1ccc2c(=O)n(Cc3ccc4c(c3)OCO4)c(SCC(=O)N3CCCC3)nc2c1,-52.4
12,COc1ccc(/C=N/n2c(-c3cc(C)[nH]n3)n[nH]c2=S)cc1OC,18.6
13,COc1ccc(N2CCN(C(=O)C3CCCN(S(=O)(=O)c4cccc5cccnc45)C3)CC2)cc1 (centres unmarked),-32.1
14,Cc1cccc(OCC(=O)O/N=C(\N)Cc2ccc([N+](=O)[O-])cc2)c1,-32.5
15,COc1ccc(S(=O)(=O)N2Cc3ccccc3CC2C(=O)N2CCOCC2)cc1OC (centres unmarked),-18.7
16,Cn1c(-c2ccccc2)cnc1NCc1ccccc1,-21.3
17,COc1cc(C(C)=O)ccc1OCC(O)CN1CCN(c2ccc(F)cc2)CC1 (centres unmarked),-39
18,O=C(Nc1ccc(Nc2ccccc2)cc1)c1c(Cl)cccc1Cl,12.3
19,O=C(NCc1ccco1)Nc1ccc2nsnc2c1,10.7
20,Cc1cc(N=Nc2ccc(Cl)cc2)cc(CN2CCOCC2)c1O,11.6
21,CCC1CCCCN1C(=O)CCc1nnc(C2CCCCC2)o1 (centres unmarked),-55
22,COCCn1nnnc1C(c1cccs1)N1CCCC(C)C1.Cl (centres unmarked),17.9

row,SMILES,"hERG current change (%, negative = inhibition) at 10uM [%]"
1,Cc1cc2ncn(CC(O)COc3cccc(C(=O)O)c3)c2cc1C (centres unmarked),-10.8
2,CC(C)CN=Cc1c(O)c([N+](=O)[O-])cc2oc3c(c12)CCCC3,0.113
3,COc1ccc(C(=O)Nc2ccc(N3CCN(Cc4ccccc4)CC3)cc2)cc1,-4.78
4,CN1CCc2c(sc(N)c2C(N)=O)C1,6.59
5,CC[N+]12CCC(CC1)C(C(O)(c1ccccc1)c1ccccc1)C2.[Br-] (centres unmarked),-5.24
6,COC(=O)[C@@]1(Cc2ccc(F)cc2)[C@H]2c3cc(C(=O)N(C)C)n(Cc4ccc(OC)c(OC)c4)c3C[C@H]2CN1C(=O)c1ccccc1,-42.6
7,CN(CCC#N)C(=O)COC(=O)c1ccc2c(=O)n3c(nc2c1)CCC3,35
8,CC1CCCCC1NC(=O)CCCCCn1c(=S)[nH]c2ccccc2c1=O (centres unmarked),7.63
9,C/C(=N\N=C1\NC(=O)C(CC(=O)Nc2ccc(Cl)cc2)S1)c1ccco1 (centres unmarked),13
10,O=C(COc1ccc(S(=O)(=O)N2CCOCC2)cc1)N1CCOCC1,10.6
11,CS(=O)(=O)Nc1ccc(C2=NN(S(C)(=O)=O)C(c3ccc4nccnc4c3)C2)cc1 (centres unmarked),-32.8
12,CCCn1c(NC(=O)C2CCN(S(=O)(=O)c3cccs3)CC2)nc2ccccc21,-68.8
13,C=CCn1c(O)c(N=Nc2c(C)n(C)n(-c3ccccc3)c2=O)c(=O)[nH]c1=S,-1.57
14,Cc1ccc(S(=O)(=O)N(C)C)cc1NC(=O)C(C)N(C)Cc1sccc1C (centres unmarked),-16.1
15,Cc1ccccc1C1=NC(C(F)(F)F)(C(F)(F)F)c2c(n(C)c(=O)n(C)c2=O)N1,3.5
16,CC(=NCCCn1ccnc1)c1c(-c2ccccc2)[nH]n(-c2nc3ccccc3s2)c1=O,-70.8
17,CCN(CC)S(=O)(=O)c1ccc(OC)c(NC(=O)Cn2cnc3c2c(=O)n(C)c(=O)n3C)c1,-41.3
18,CCn1cc2nc(SCC(=O)Nc3ccc(F)cc3F)n(Cc3ccccc3)c(=O)c2n1,-40
19,N/C(=N\OC(=O)c1cccc(Br)c1)c1ccc([N+](=O)[O-])cc1,17.7
20,N/C(=N\OC(=O)N1c2ccccc2Sc2ccccc21)c1ccc(Br)cc1,5.79
21,Cc1c(C(=O)N(Cc2ccco2)Cc2cccs2)oc2ccccc12,-34.2
22,O=C(c1ccc2nc(-c3ccco3)c(-c3ccco3)nc2c1)N1CCN(c2ncccn2)CC1,-67.8

row,SMILES,"hERG current change (%, negative = inhibition) at 10uM [%]"
1,CCOc1ccc(C(=O)NC(C(=O)NCCc2ccc(S(N)(=O)=O)cc2)C(C)C)cc1 (centres unmarked),13.4
2,Cc1c(NC(=O)COC(=O)c2cc(-c3ccc(-c4ccccc4)cc3)nc3ccccc23)c(=O)n(-c2ccccc2)n1C,28.4
3,CCOc1cc(NC(=S)NCC2CCCO2)c(OCC)cc1NC(=O)C1CC1 (centres unmarked),36.2
4,Cc1c(C(=O)NCC2CCCO2)oc2ccc3c(c12)C(=O)CC(C)(C)O3 (centres unmarked),2.71
5,O=C(NCCc1nc2ccccc2[nH]1)c1ccc(Br)o1,3.87
6,Cc1ccccc1-c1ccc(Nc2ccc(N3CCOCC3)cc2)nn1,-76
7,Cc1ccc(C(=O)CN(CCCC(N)=O)S(=O)(=O)c2ccc([N+](=O)[O-])cc2)cc1,-66.7
8,COc1cc(OC)cc(C(=O)Nc2ccc3nc4n(c(=O)c3c2)CCCCC4)c1,-48.7
9,COc1cccc2cc(/C(=N/O)c3ccc(Br)cc3)oc12,5.41
10,O=[N+]([O-])c1ccc(N2CCN(C(=S)Nc3cccc(F)c3)CC2)cc1,-52
11,COc1ccc(C2c3[nH]c4ccccc4c3CCN2CCCn2cccn2)cc1C (centres unmarked),-38.9
12,COc1ccc(-n2cc(CN3CCCC3)c(-c3cccc(F)c3)n2)cc1,-57
13,NC(=O)c1ccsc1NC(=O)C1CCN(S(=O)(=O)c2cccs2)CC1,-52.4
14,O=C(Cc1csc(NC(=O)Nc2ccc(Cl)cc2)n1)NCc1ccccn1,-44.7
15,COc1ccccc1N1CCN(c2nc(C)cc(=O)[nH]2)CC1,11.6
16,CCOCCCNC(=O)c1cc(Sc2nnc(C)s2)nc2ccccc12,-2.23
17,COc1ccc(OCC(O)CN2CCN(Cc3ccc4c(c3)OCO4)CC2)cc1.Cl (centres unmarked),-47.4
18,CC12CCC(=O)N1C(C(=O)Nc1ccc(SC(F)F)cc1)CS2 (centres unmarked),-57.6
19,CCOc1ccc2nc(SCC(=O)NCc3ccco3)sc2c1,-29.8
20,COc1ccc(OCCn2c(N)nc3ccccc32)cc1,-67.4
21,COc1ccc(S(=O)(=O)N2CCN(CC(=O)Nc3cc(OC)cc(OC)c3)CC2)cc1,-0.404
22,CCN(CC)c1ccc2cc(C(N)=O)c(=O)oc2c1,9.31

row,SMILES,"hERG current change (%, negative = inhibition) at 10uM [%]"
1,CC(NCCO)C(=O)C12CC3CC(CC(C3)C1)C2.Cl (centres unmarked),13.1
2,COc1ccccc1NC(=O)CCN1C(=O)C2CC=C(Cl)CC2C1=O (centres unmarked),-2.46
3,COCCN=C1Sc2nc3ccc(C)cc3cc2CN1Cc1ccco1,-61
4,CCCn1c2ccccc2c2cnn(CC(=O)NCCCOC)c(=O)c21,-1.43
5,CN1CCN(CCOc2ccc(-c3ccccc3)cc2)CC1.Cl,-56.3
6,CCOc1ccccc1C1C(C#N)=C(N)Oc2cc(N)ccc21 (centres unmarked),-5.58
7,CCOc1ccc(C2c3[nH]c4ccccc4c3CCN2Cc2cccn2-c2ncccn2)cc1 (centres unmarked),-53.3
8,Cc1ccc(-c2nnc3sc(CCc4ccccc4)nn23)cc1,6.39
9,O=C(Nc1ccc(N2CCOCC2)c(Cl)c1)c1cc(F)c(F)cc1Cl,-20.9
10,COC(=O)CSc1ccsc1C(=O)O,5.72
11,O=C(c1ccco1)N1CCN(CCOc2ccccc2)CC1,0.652
12,Cc1ccc(S(=O)(=O)NCCNC(C)c2ccc(Br)cc2)cc1 (centres unmarked),-42.5
13,Nc1nc(NCCCN2CCOCC2)nc(Nc2ccc(Cl)cc2)c1[N+](=O)[O-],7.65
14,CCCNC(=O)[C@H]1N2C(=O)c3c(ccc(OC)c3OC)C2SC1(C)C (some centres unmarked),16.4
15,Cc1ccc(CCNC(=O)C(C)n2nc(C)c3c(C)n(-c4ccccc4)nc3c2=O)cc1 (centres unmarked),-36.3
16,O=C(Nc1ccc(F)cc1)N(CCCN1CCOCC1)Cc1cc2cc3c(cc2[nH]c1=O)OCO3,-49.3
17,Cc1ccc2cccc(Oc3ncnc4scc(-c5ccc(Cl)cc5)c34)c2n1,3.87
18,Cc1occc1C(=O)NNC(=S)NCc1ccccc1,6.47
19,COc1cccc(C(=O)NCc2ccc3c(c2)cc(C)n3C)c1,17
20,Oc1ccc(-c2nnc(SCc3ccccc3)o2)cc1,-8.15
